Inconclusive results are not listed. Where a call stands in place of a potency, no number is given. Activity calls are given as the source filed them. Calls follow the shape of the dose curve; as a rule, active = well fitted curve in the direction sought with a large enough effect; inconclusive = small, poorly fitted or top-dose-only effect, or another doubt; inactive = no such curve, though single readings can be large; an effect the other way counts as inactive or inconclusive.
Experiment: qHTS for compounds that reverse cellular toxicity of Amyloid beta (A-beta) peptide in yeast: LOPAC Validation Assay (AID 720559)
Details: yeast expressing A-beta; series mostly up to 46.1 µM
Outline: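 Yeast expressing toxic A-beta grown with pinned compounds at 30 C for 48 hr. Growth measured as absorbance at 600 nm; data normalized to DMSO and to an equimolar FeCl3/clioquinol mixture as positive control.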

| SMILES | outcome |
| --- | --- |
| C=CCN1CCc2cccc3c2[C@H]1Cc1ccc(O)c(O)c1-3 | inactive |
| COc1ccc2c(c1)c(CCN1CCOCC1)c(C)n2C(=O)c1cccc(Cl)c1Cl | inactive |
| CC(=O)c1c(O)c(C)c(O)c(Cc2c(O)c3c(c(C(=O)/C=C/c4ccccc4)c2O)OC(C)(C)C=C3)c1O | inactive |
| Clc1ccc(N2CC3CCC(C2)N3)nn1 | inactive |
| N[C@@H](Cn1oc(=O)[nH]c1=O)C(=O)O | inactive |
| C=CCN1CCC23c4c5ccc(O)c4O[C@H]2C(=O)CC[C@@]3(O)C1C5 (stereo partly specified) | inactive |
| NCCc1c[nH]c2ccc(C(N)=O)cc12 | inactive |
| CCCN(CCC)[C@@H]1CCc2cccc(O)c2C1 | inactive |
| CCCn1c(C)c(C(=O)c2ccc3ccccc3c2)c2ccccc21 | inactive |
| COc1ccc(OC)c(C(O)C(C)N)c1 (stereo unspecified) | inactive |
| O=[N+]([O-])c1ccc2nc(N3CCNCC3)ccc2c1 | inactive |
| CCNC(=O)[C@H]1O[C@@H](n2cnc3c(N)ncnc32)[C@H](O)[C@@H]1O | inactive |
| CC1(C(=O)O)C2CCC(O2)C1(C)C(=O)O (stereo unspecified) | inactive |
| NC(=O)c1cc(N2CC2)c([N+](=O)[O-])cc1[N+](=O)[O-] | inactive |
| CC(N)[C@H](O)c1ccc(O)c(O)c1 (stereo partly specified) | inactive |
| O=[N+]([O-])/C=C/c1ccc2c(c1)OCO2 | inactive |
| NC(CCCCCP(=O)(O)O)C(=O)O (stereo unspecified) | inactive |
| C=CCN1C[C@@H](C)N([C@H](c2ccc(C(=O)N(CC)CC)cc2)c2cccc(OC)c2)C[C@@H]1C | inactive |

| SMILES | outcome |
| --- | --- |
| C[N+]1(C)C2CCC1CC(OC(=O)c1c[nH]c3ccccc13)C2 (stereo unspecified) | inactive |
| CC(=O)NBr | inactive |
| CCCN1CCc2cc(O)cc3c2[C@H]1Cc1ccc(O)c(O)c1-3 | inactive |
| CN1CCC(c2c[nH]c3ccc(O)cc23)CC1 | inactive |
| CCCN(CCC)CCc1ccc(O)c(O)c1 | inactive |
| N#CCCN | inactive |
| CCCN(CCC)[C@H]1CCc2c(F)ccc(O)c2C1 | inactive |
| CC(N)c1cccc(Cl)c1Cl (stereo unspecified) | inactive |
| NCC(O)c1cc(O)c(O)cc1F (stereo unspecified) | inactive |
| Cc1cc([C@@H]2CCCN2C)on1 | inactive |
| C[C@@H]1O[C@@H](O[C@H]2C[C@@H](O)[C@]3(CO)[C@@H]4C(CC[C@]3(O)C2)[C@@]2(O)CC[C@H]([C@@H]3COC(=O)C3)[C@@]2(C)C[C@H]4O)[C@H](O)[C@H](O)[C@H]1O (stereo partly specified) | inactive |
| CCCCCCC(C)(C)c1ccc([C@@H]2C[C@H](O)CC[C@H]2CCCO)c(O)c1 | inactive |
| CN1CCc2cc(O)cc3c2[C@H]1Cc1ccc(O)c(O)c1-3 | inactive |
| C[N+](C)(C)CCOC(=O)CBr | inactive |
| CN(N=O)c1ccc(O)c(O)c1 | inactive |
| CC(N)Cc1c[nH]c2ccc(OCc3cccs3)cc12 (stereo unspecified) | inactive |
| N=C(N)c1ccc(CS(=O)(=O)F)cc1 | inactive |

Experiment: qHTS for Activators of Parkin Expression: LOPAC Validation Assay (NLuc Reporter) (AID 720572)
Details: Parkin promoter NanoLuc reporter cells, luminescence; series mostly up to 46.1 µM
Outline: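 Cells harboring the Parkin-promoter coincidence reporter were treated for 24 h at seven concentrations. NLuc output was measured sequentially after the FLuc channel and scaled between DMSO and positive control values.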

| SMILES | Potency |
| --- | --- |
| C=CCN1CCc2cccc3c2[C@H]1Cc1ccc(O)c(O)c1-3 | inactive |
| COc1ccc2c(c1)c(CCN1CCOCC1)c(C)n2C(=O)c1cccc(Cl)c1Cl | inactive |
| Clc1ccc(N2CC3CCC(C2)N3)nn1 | inactive |
| O=[N+]([O-])c1ccc2nc(N3CCNCC3)ccc2c1 | inactive |
| CCNC(=O)[C@H]1O[C@@H](n2cnc3c(N)ncnc32)[C@H](O)[C@@H]1O | inactive |
| CC(N)[C@H](O)c1ccc(O)c(O)c1 (stereo partly specified) | inactive |
| C[N+]1(C)C2CCC1CC(OC(=O)c1c[nH]c3ccccc13)C2 (stereo unspecified) | inactive |
| CC(=O)NBr | inactive |
| CCCN1CCc2cc(O)cc3c2[C@H]1Cc1ccc(O)c(O)c1-3 | inactive |
| CCCN(CCC)CCc1ccc(O)c(O)c1 | inactive |
| CCCN(CCC)[C@H]1CCc2c(F)ccc(O)c2C1 | inactive |
| NCC(O)c1cc(O)c(O)cc1F (stereo unspecified) | inactive |
| Cc1cc([C@@H]2CCCN2C)on1 | inactive |
| CCCCCCC(C)(C)c1ccc([C@@H]2C[C@H](O)CC[C@H]2CCCO)c(O)c1 | inactive |
| C[N+](C)(C)CCOC(=O)CBr | inactive |
| CC(N)Cc1c[nH]c2ccc(OCc3cccs3)cc12 (stereo unspecified) | inactive |

Experiment: qHTS for Activators of Parkin Expression: LOPAC Validation Assay (FLuc Reporter) (AID 720573)
Details: Cell line, PRKN promoter firefly luciferase reporter, vehicle wells = 0, positive control = 100%; series mostly up to 46.1 µM
Outline: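 Neuronal cell line stably expressing FLuc/NLuc coincidence reporter under the Parkin promoter, 1,500 cells/well, dosed 24 h after seeding in 7-point series for 24 h at 37 C. FLuc luminescence read; normalized to DMSO and positive control (100%).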

| SMILES | outcome |
| --- | --- |
| C=CCN1CCc2cccc3c2[C@H]1Cc1ccc(O)c(O)c1-3 | inactive |
| COc1ccc2c(c1)c(CCN1CCOCC1)c(C)n2C(=O)c1cccc(Cl)c1Cl | inactive |
| CC(=O)c1c(O)c(C)c(O)c(Cc2c(O)c3c(c(C(=O)/C=C/c4ccccc4)c2O)OC(C)(C)C=C3)c1O | inactive |
| Clc1ccc(N2CC3CCC(C2)N3)nn1 | inactive |
| N[C@@H](Cn1oc(=O)[nH]c1=O)C(=O)O | inactive |
| C=CCN1CCC23c4c5ccc(O)c4O[C@H]2C(=O)CC[C@@]3(O)C1C5 (stereo partly specified) | inactive |
| NCCc1c[nH]c2ccc(C(N)=O)cc12 | inactive |
| CCCN(CCC)[C@@H]1CCc2cccc(O)c2C1 | inactive |
| CCCn1c(C)c(C(=O)c2ccc3ccccc3c2)c2ccccc21 | inactive |
| COc1ccc(OC)c(C(O)C(C)N)c1 (stereo unspecified) | inactive |
| O=[N+]([O-])c1ccc2nc(N3CCNCC3)ccc2c1 | inactive |
| CCNC(=O)[C@H]1O[C@@H](n2cnc3c(N)ncnc32)[C@H](O)[C@@H]1O | inactive |
| CC1(C(=O)O)C2CCC(O2)C1(C)C(=O)O (stereo unspecified) | inactive |
| NC(=O)c1cc(N2CC2)c([N+](=O)[O-])cc1[N+](=O)[O-] | inactive |
| CC(N)[C@H](O)c1ccc(O)c(O)c1 (stereo partly specified) | inactive |
| O=[N+]([O-])/C=C/c1ccc2c(c1)OCO2 | inactive |
| NC(CCCCCP(=O)(O)O)C(=O)O (stereo unspecified) | inactive |
| C=CCN1C[C@@H](C)N([C@H](c2ccc(C(=O)N(CC)CC)cc2)c2cccc(OC)c2)C[C@@H]1C | inactive |

| SMILES | outcome |
| --- | --- |
| C[N+]1(C)C2CCC1CC(OC(=O)c1c[nH]c3ccccc13)C2 (stereo unspecified) | inactive |
| CC(=O)NBr | inactive |
| CCCN1CCc2cc(O)cc3c2[C@H]1Cc1ccc(O)c(O)c1-3 | inactive |
| CN1CCC(c2c[nH]c3ccc(O)cc23)CC1 | inactive |
| CCCN(CCC)CCc1ccc(O)c(O)c1 | inactive |
| N#CCCN | inactive |
| CCCN(CCC)[C@H]1CCc2c(F)ccc(O)c2C1 | inactive |
| CC(N)c1cccc(Cl)c1Cl (stereo unspecified) | inactive |
| NCC(O)c1cc(O)c(O)cc1F (stereo unspecified) | inactive |
| Cc1cc([C@@H]2CCCN2C)on1 | inactive |
| C[C@@H]1O[C@@H](O[C@H]2C[C@@H](O)[C@]3(CO)[C@@H]4C(CC[C@]3(O)C2)[C@@]2(O)CC[C@H]([C@@H]3COC(=O)C3)[C@@]2(C)C[C@H]4O)[C@H](O)[C@H](O)[C@H]1O (stereo partly specified) | inactive |
| CCCCCCC(C)(C)c1ccc([C@@H]2C[C@H](O)CC[C@H]2CCCO)c(O)c1 | inactive |
| CN1CCc2cc(O)cc3c2[C@H]1Cc1ccc(O)c(O)c1-3 | inactive |
| C[N+](C)(C)CCOC(=O)CBr | inactive |
| CN(N=O)c1ccc(O)c(O)c1 | inactive |
| CC(N)Cc1c[nH]c2ccc(OCc3cccs3)cc12 (stereo unspecified) | inactive |
| N=C(N)c1ccc(CS(=O)(=O)F)cc1 | inactive |

Reference: PubChem BioAssay (NCATS)
